Laboratory results taken from the supplement of paper PMC12636033.
± gives the standard deviation of the averaged measurements. Over roughly 33,000 sequences, “E-score (rank enrichment, -0.5 to 0.5)” has its median near -0.0028; the highest 2% begin near 0.23. The list comes from a sample in which the highest values are over-represented; it also holds similar and randomly drawn sequences.

The sequences below were run on 2Sb-muMax20 (muMax20 with two 1,3-bis(methyl)benzene Cys staples, A13C/A17C and Q88C/A92C, C-terminal Lys) (assay: PBM 8-mer E-score (E-score (rank enrichment, -0.5 to 0.5)); higher = stronger preferential binding).
Method: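 Protein binding microarray (universal PBM chip covering all 10-mers in fixed probe flanks) with chemically synthesized human Max(13-93) bHLH-LZ analogs (not full-length Max) bearing noncanonical residues (hArg, Tha, Aib, Nle at 65) and aromatic Cys staples. Read-out per 8-mer (and its reverse complement): E-score (rank-based enrichment, -0.5 to 0.5) and Z-score of median probe intensity.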

Sequence | PBM 8-mer E-score
AATATTAG | 0.178 ± 0.0068
TTCAGGAA | -0.0598 ± 0.038
ATACAAGA | -0.044 ± 0.011
ACTTCAGA | -0.161 ± 0.095
ATTGCTAA | -0.034 ± 0.043
ATAACATG | 0.192 ± 0.035
GTAATTTA | 0.0825 ± 0.086
GACATCTA | -0.1 ± 0.066
ATCTTAAC | 0.0878 ± 0.048
AACTGTCG | -0.138 ± 0.016
CTATGCGC | -0.0257 ± 0.0089
CTTAATTC | 0.173 ± 0.039
ACTCGGAA | -0.104 ± 0.083
AGCACCTC | 0.00592 ± 0.042
AATTGAAT | 0.229 ± 0.021
ATCCCCTA | 0.2799 ± 0.00079
CGCATTAA | 0.0701 ± 0.0015
GCTAGGTA | -0.0432 ± 0.18
CTGTAACA | -0.00643 ± 0.026
ACGTACGC | 0.0419 ± 0.012
AAAGTTTC | -0.0128 ± 0.036
GCCCCCCC | -0.18 ± 0.13
CATATGCG | 0.192 ± 0.0076

Sequence | PBM 8-mer E-score
CTCCCCAA | 0.309 ± 0.072
CTACTAAC | 0.271 ± 0.02
CGCTGTTC | -0.0947 ± 0.036
ATTGTTTC | 0.248 ± 0.046
AACACAAG | 0.141 ± 0.016
CATCGTAC | -0.0597 ± 0.0024
CACGAATA | 0.0625 ± 0.022
CTGTATTA | -0.0311 ± 0.058
GAAAGGAA | 0.00148 ± 0.06
GTAAGGGA | -0.0384 ± 0.016
ACCCTTGA | -0.145 ± 0.041
AATGCGCT | 0.0765 ± 0.063
AGCCTTCA | 0.149 ± 0.085
AAACCCTA | 0.244 ± 0.089
AGTGGGTG | 0.259 ± 0.0086
ATGGGGCG | 0.305 ± 0.011
TGTAGAAA | 0.236 ± 0.0088
AGCCTAGA | -0.0899 ± 0.028
AGGCCGCG | -0.113 ± 0.078
AACGGCGA | -0.0512 ± 0.014
ACGCCCCG | -0.046 ± 0.025
TATATAAA | 0.177 ± 0.052
CCTGCATC | -0.118 ± 0.02

Sequence | PBM 8-mer E-score
GGTATCTA | 0.0221 ± 0.013
CAATTATA | 0.115 ± 0.045
ATTAAGTG | 0.122 ± 0.011
AATCAACA | 0.308 ± 0.015
AGTGGGAA | 0.105 ± 0.12
AATTGGCT | 0.131 ± 0.011
CTATTAAA | 0.125 ± 0.055
ATTCTTCA | 0.00503 ± 0.029
AGAGACCA | 0.0299 ± 0.014
ACTAATTA | 0.226 ± 0.024
ACGTGGGA | 0.203 ± 0.044
AATTAATT | 0.167 ± 0.077
ATGGGGAA | 0.296 ± 0.074
AAGACACA | 0.0534 ± 0.033
AAAAGCCA | 0.0803 ± 0.036
ATGCGAGA | -0.0394 ± 0.1
ACAATTGA | 0.194 ± 0.031
ACCCATAT | 0.252 ± 0.051
ATCTGTCA | 0.236 ± 0.0051
GGACACAC | -0.0301 ± 0.051
CCCCGTAG | -0.0497 ± 0.00093
CATAAATA | 0.293 ± 0.029
ATATGCCA | 0.305 ± 0.06

Sequence | PBM 8-mer E-score
AGCGCTCA | -0.0925 ± 0.0074
CCCCCACA | -0.26 ± 0.052
ATGCCATA | 0.246 ± 0.022
CAAGTGTA | 0.231 ± 0.042
ACTATATG | 0.143 ± 0.052
CATTATGG | 0.0682 ± 0.009
AATAGCAC | 0.0775 ± 0.071
AACTTGGG | 0.304 ± 0.015
ATCTCTGC | 0.124 ± 0.041
AACGTGCA | 0.0984 ± 0.068
AATAGGGA | 0.23 ± 0.0053
ACCTATTC | -0.025 ± 0.024
AATATCCA | 0.0444 ± 0.082
GATTGCCC | -0.0998 ± 0.019
ACTGCAGC | 0.0488 ± 0.072
CTATTAGA | -0.0815 ± 0.044
ATATCCAT | 0.137 ± 0.14
CGGACTCA | -0.147 ± 0.028
AAATATAT | 0.313 ± 0.02
GCTCTGCA | -0.0815 ± 0.037
ATGAATGC | 0.164 ± 0.06
CGTAATAG | 0.168 ± 0.063
GCAGCCAA | -0.0475 ± 0.046

Sequence | PBM 8-mer E-score
ATATGATA | 0.257 ± 0.058
AGGACAGG | -0.1548 ± 0.00025
AATGGTGG | 0.0724 ± 0.034
AGTTAATC | 0.0432 ± 0.046
GGCTATTA | 0.116 ± 0.04
AATAGAGC | 0.0926 ± 0.04
ATAATGGC | 0.012 ± 0.012
GAAATCCA | -0.0749 ± 0.093
CTTGCTGA | -0.0397 ± 0.039
CCCGCGAG | 0.015 ± 0.026
CTACAAAA | 0.0645 ± 0.037
CTTCATAC | 0.0955 ± 0.029
ACAGGACA | -0.0877 ± 0.075
CTATACTA | 0.169 ± 0.015
GATGTTTA | 0.12 ± 0.03
CACATGTC | -0.0158 ± 0.02
AGCTATTA | 0.251 ± 0.019
AGTGGCTA | -0.0163 ± 0.084
ATAAACAC | 0.0999 ± 0.056
ACCTTTAT | 0.02821 ± 0.00021
CGGCGCCG | -0.0151 ± 0.033
AAGGGTGG | 0.0428 ± 0.051
AATAGCTC | 0.0405 ± 0.046

Sequence | PBM 8-mer E-score
AAACACGC | 0.0985 ± 0.012
ACCGCATA | 0.0507 ± 0.032
CCAGATCG | -0.185 ± 0.061
AGTATATA | 0.334 ± 0.041
CCATGGGA | 0.123 ± 0.019
TACCGAGA | -0.0899 ± 0.043
CGATACGA | -0.06 ± 0.12
GCATGCGA | 0.266 ± 0.042
GAAACAAA | 0.301 ± 0.065
ATCTACTA | 0.243 ± 0.026
CAATATGA | 0.159 ± 0.05
ACTTTCGA | 0.0801 ± 0.036
AATATATG | 0.3 ± 0.004
AGAAATGC | 0.177 ± 0.015
GCTAATTA | 0.235 ± 0.039
AGTAGGGA | 0.0636 ± 0.013
GATTCGAC | -0.119 ± 0.031
CGCTCGAG | 0.136 ± 0.036
AGGCGGGC | 0.00216 ± 0.077
AACAGATA | -0.0213 ± 0.017
TCTAGTCA | 0.105 ± 0.035
TCACACCA | 0.0297 ± 0.027
ATGGGGCA | 0.247 ± 0.015

Sequence | PBM 8-mer E-score
AAAATTTC | 0.0563 ± 0.036
CGAATGCG | -0.0308 ± 0.079
ATGGAAGG | -0.00186 ± 0.021
ACGCGGTC | -0.0575 ± 0.016
TAAGATAA | 0.0702 ± 0.044
ATCAGCCA | -0.0692 ± 0.065
AACAATTG | 0.143 ± 0.022
TAGAACGA | 0.0786 ± 0.036
CACGCGTG | 0.303 ± 0.039
CGCTAATA | 0.0712 ± 0.011
AAAGGAGA | 0.102 ± 0.13
CATATGGC | 0.142 ± 0.035
GGCTAGCA | 0.0623 ± 0.01
ATGCATTA | 0.311 ± 0.01
CACACAAA | 0.167 ± 0.033
ACGTACGT | 0.0796 ± 0.0024
CTGACTTA | 0.107 ± 0.048
ACGCGAAG | -0.0725 ± 0.09
AAGCTAGG | -0.00121 ± 0.038
ATTGTCTC | -0.0946 ± 0.028
